Experimental findings from PubChem BioAssay are described below.

SMILES strings stand for the structures.

Sequence of Left-right determination factor 2 (Homo sapiens) (O00292 whole entry, looked up): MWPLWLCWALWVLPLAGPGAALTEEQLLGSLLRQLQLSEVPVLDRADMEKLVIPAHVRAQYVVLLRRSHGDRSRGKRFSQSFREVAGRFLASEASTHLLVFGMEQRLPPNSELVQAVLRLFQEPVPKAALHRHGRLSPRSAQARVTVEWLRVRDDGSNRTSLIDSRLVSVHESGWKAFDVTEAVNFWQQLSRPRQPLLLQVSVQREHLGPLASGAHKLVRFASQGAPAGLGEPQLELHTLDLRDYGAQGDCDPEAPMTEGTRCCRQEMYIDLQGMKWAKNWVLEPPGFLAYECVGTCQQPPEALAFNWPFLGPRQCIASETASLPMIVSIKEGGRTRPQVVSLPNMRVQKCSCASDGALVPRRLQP

The experiment has as its target Left-right determination factor 2 (Homo sapiens) (UniProt O00292). The experiment in a line: small molecules binding LEFTY2 protein – biochemical, small-molecule microarray, 635 nm fluorescence scan, primary screen (AID 1110). Conditions: higher = more signal.
The compound `CC(C)(C)N1CC=CC23O[C@@H]4/C=C\CCCOC(=O)C4[C@H]2C(=O)N(CCCO)[C@@H]3C1=O` (stereo partly specified) yielded a composite z-score of 0.178.

For `Cc1ccc(S[C@]2(C(=O)NCCCN(C)C)CC(=O)N(C3Cc4ccccc4C3)[C@@H]2c2ccc(CO)cc2I)cc1`, the composite z-score is -1.11.

For `CCOc1cc(C(O)C2C=CC3C(=O)N(c4ccccc4)C(=O)C3N2Nc2ccccc2F)ccc1O` (stereo unspecified), the composite z-score is -0.325.

In the case of `Cc1ccc(F)cc1S(=O)(=O)N[C@H]1CCN(Cc2ccc(OC(C)C)cc2)C1`, the composite z-score came out at 0.379.

In turn, `COC(=O)C(CC#Cc1ccc2c(c1)[C@]1(C(=O)N2)[C@H](c2ccc(OCCO)cc2)N2[C@H](c3ccccc3)[C@H](c3ccccc3)OC(=O)[C@H]2[C@@H]1C(=O)N1CCCCCCC1)C(=O)OC` registered a composite z-score of 1.62.

The compound `[N-]=[N+]=Nc1ccccc1C[C@]1(C(=O)N2CCOCC2)N=C(c2ccc(OCCCO)cc2)O[C@H]1c1ccccc1N=[N+]=[N-]` had a composite z-score of 1.22.

`O=C(NC1CC1)[C@@H]1c2ccccc2C(=O)N(Cc2ccc(OC(F)(F)F)cc2)[C@H]1c1ccc(CO)cc1`: the composite z-score was 0.108.

`CN(C)CCCC[C@@H]1NC(=O)[C@H]2C[C@@H](C(=O)O)[C@@H](c3ccc(O)cc3)N2C1=O` returned a composite z-score of 1.62.

`CO[C@H]1O[C@H](CO)[C@@H](OC(=O)Nc2ccccc2)[C@H](OC(=O)Nc2ccccc2)[C@H]1OC(=O)Nc1ccccc1`: the composite z-score was -0.0522.

As for `[N-]=[N+]=NCc1ccccc1[C@@H]1OC(c2ccc(OCCCO)cc2)=N[C@]1(Cc1ccccc1N=[N+]=[N-])C(=O)O`, the composite z-score was -0.0061.

As for `CC(C)=CCCC(C)=CC(O)C1C=CC2C(=O)NC(=O)C2N1Nc1ccc(Cl)cc1Cl` (stereo unspecified), the composite z-score was 0.41.

`CC(C)C(=C=CC[C@H](O)c1ccccc1OCCO)C[C@H](O)c1cc(Cl)cc(Cl)c1O`: the composite z-score turned out to be 0.0124.

The compound `COc1ccc(C(=O)Nc2ccc3c(c2)[C@@]2(O[C@H](CCO)[C@@H]([Si](C)(C)c4ccc(OC)cc4)[C@@H]2C)C(=O)N3Cc2ccccc2)cc1` yielded a composite z-score of 0.219.

As to `CC(C)(C)OC(=O)CC[C@@]1(C(=O)NCCN2CCOCC2)N=C(c2ccc(OCCCO)cc2)O[C@@H]1c1ccccc1CN=[N+]=[N-]`, the composite z-score is -0.345.

As for `CC(C)C(CO)N1C(=O)[C@@H]2C3C(=O)OCCC/C=C\[C@H]3OC23C=CCN(Cc2ccccc2)C(=O)[C@@H]13` (stereo partly specified), the composite z-score was -1.05.

`COC(=O)C(CC#Cc1ccc2c(c1)[C@]1(C(=O)N2)[C@H](C(=O)N2CCc3cc(OC)c(OC)cc3C2)[C@H]2C(=O)O[C@H](c3ccccc3)[C@H](c3ccccc3)N2[C@@H]1c1ccccc1OCCO)C(=O)OC` yielded a composite z-score of 0.815.

Consider `CC(C)=CCCC=C(C)C(O)C1C=CC2C(=O)N(c3ccccc3)C(=O)C2N1Nc1ccc(C#N)cc1` (stereo unspecified), for which the composite z-score was -0.111.

`C=CCC(OC(C)=O)[C@@H]1[C@@H](N(Cc2cccc3ccccc23)C(=O)Cc2ccc(OC)cc2)c2cc(OCCCO)ccc2N1C(=O)Cc1ccc2ccccc2c1` (stereo partly specified): the composite z-score is -0.102.

The compound `CN1C(=O)C2C=CC(C(O)c3ccc(-c4ccccc4)s3)N(NC(=O)OC(C)(C)C)C2C1=O` (stereo unspecified) had a composite z-score of 0.285.

The compound `COC(=O)[C@@]1(Cc2ccccc2)N=C(c2ccc(OCCCO)cc2)O[C@H]1c1ccccc1CN=[N+]=[N-]` returned a composite z-score of 0.024.

Compound `COc1ccc([Si](C)(C)[C@H]2[C@H](CC(=O)N3Cc4ccccc4C[C@H]3CO)O[C@@]3(C(=O)N(C)c4ccccc43)[C@@H]2C)cc1` yielded a composite z-score of 0.77.

`C=CCC(OC(C)=O)[C@@H]1[C@@H](N(Cc2cc3ccccc3o2)C(=O)c2cccc3ccccc23)c2cc(OCCCO)ccc2N1C(=O)c1ccc2ccccc2n1` (stereo partly specified) gave a composite z-score of 0.186.

`CCOC(=O)C[C@H]1[C@H](OC(=O)c2ccccc2-c2ccccc2)[C@@H](NC(=O)C2CCCCC2)c2cc(OCCCO)ccc2N1C(=O)c1ccc2ccccc2n1` showed a composite z-score of 0.358.

Consider `O=C1C2C=CC(C(O)C3CCCCC3)N(n3cnnc3)C2C(=O)N1Cc1ccccc1` (stereo unspecified), for which the composite z-score is -0.0665.

Take `C=CCOC(=O)[C@@H]1[C@H]2C(=O)O[C@H](c3ccccc3)[C@H](c3ccccc3)N2[C@H](c2ccc(OCCOC(=O)[C@H]3C[C@H]4C(=O)N[C@@H](CCCCN(C)C)C(=O)N4[C@H]3c3ccc(O)cc3)cc2)[C@@]12C(=O)Nc1ccc(I)cc12`: the composite z-score came out at 1.17.

For the compound `O=C1C[C@]2(c3ccc([N+](=O)[O-])cc3)C(=O)N(C3CC3)c3cc(CO)ccc3[C@H]2N1C1CCCCC1`, the composite z-score is 0.0985.

In turn, `CN(C)CCCNC(=O)[C@@]1(Cc2ccccc2I)c2ccccc2C(=O)N(C2CCCCC2)[C@H]1c1ccc(CO)cc1` came in with a composite z-score of 0.0837.

On to `C=CCC(OC(C)=O)[C@@H]1[C@@H](N(Cc2cccc3ccccc23)C(=O)c2ccc(-c3ccccc3)cc2)c2cc(OCCCO)ccc2N1C(=O)Cc1ccc2ccccc2c1` (stereo partly specified), for which the composite z-score was -0.181.

Compound `COc1cc(C(O)C2C=CC3C(=O)N(c4ccccc4)C(=O)C3N2Nc2ccccc2F)cc(OC)c1OC` (stereo unspecified) registered a composite z-score of 0.2.

Consider `C=CCN1C(=O)[C@@]2(O[C@@H](CCn3cc([C@H](O)c4ccccc4)nn3)[C@H]([Si](C)(C)c3ccc(OC)cc3)[C@H]2C)c2cc(N3C(=O)c4cccc5cccc3c45)ccc21`, for which the composite z-score was -0.898.

Regarding `COC(=O)[C@H](Cc1ccc(O)cc1)N[C@@H](/C=C/C1CC1)[C@H](O)Cc1ccccc1`, the composite z-score is -0.0158.

`COc1ccc([Si](C)(C)[C@@H]2[C@@H](CC(=O)N3CCC[C@H]3CO)O[C@]3(C(=O)N(Cc4cccc(N5CCCCC5=O)c4)c4ccccc43)[C@H]2C)cc1`: the composite z-score came out at 0.415.

On to `O=C1C[C@@](C(=O)O)(c2ccc([N+](=O)[O-])cc2)[C@@H](c2ccc(CO)cc2)N1C1CCCCC1`, for which the composite z-score stood at 0.245.

As to `CCOC(=O)c1cn(C[C@H](Cc2ccccc2)NC(=O)N[C@H](CO)CCc2oc(C(C)=O)c(C(=O)OC)c2C(=O)OC)nn1`, the composite z-score was determined as 0.896.

On to `NCCCCCCNC(=O)[C@@H]1C[C@@H]2C(=O)N3CCC[C@H]3C(=O)N2[C@@H]1c1cccc(OCCO)c1`, for which the composite z-score amounted to 0.738.

With `COCCOC(=O)N1C(=O)[C@@]2(c3cc(C#CCCO)ccc31)[C@H](C(N)=O)[C@H]1C(=O)O[C@H](c3ccccc3)[C@H](c3ccccc3)N1[C@@H]2c1ccccc1OCCO`, the composite z-score worked out at 0.432.
